Laboratory results published in PubChem BioAssay (Tox21).
Inconclusive results are not listed. Activity calls are given as the source filed them. Unless noted, calls come from the whole dose curve; as a rule, active = well fitted curve in the direction sought with a large enough effect in the repeat runs; inconclusive = weak or mixed curves; inactive = no such curve, though single readings can be large; an effect the other way counts as inactive or inconclusive.

Tests used:
[1] = qHTS assay to identify small molecule agonists of the peroxisome proliferator-activated receptor delta (PPARd) signaling pathway - cell viability counter screen (AID 743211); note: nearly all actives have a fitted effect of over 55% in size; note: potency is the fitted concentration of half-maximal effect
Procedure, shortened: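 Following 5 h plating at 37 C and 5% CO2, PPARd UAS-bla HEK293H cells took up test compounds for 17 h. Viability was quantified by luminescence 30 min after CellTiter-Glo addition at room temperature.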

[2] = biological target: Peroxisome proliferator-activated receptor delta (Homo sapiens) (UniProt Q03181); assay: qHTS assay to identify small molecule agonists of the peroxisome proliferator-activated receptor delta (PPARd) signaling pathway (AID 743212; calls by dose curve; note: potency is the fitted concentration of half-maximal effect)
Sequence of Peroxisome proliferator-activated receptor delta (Homo sapiens) (Q03181 whole entry, looked up): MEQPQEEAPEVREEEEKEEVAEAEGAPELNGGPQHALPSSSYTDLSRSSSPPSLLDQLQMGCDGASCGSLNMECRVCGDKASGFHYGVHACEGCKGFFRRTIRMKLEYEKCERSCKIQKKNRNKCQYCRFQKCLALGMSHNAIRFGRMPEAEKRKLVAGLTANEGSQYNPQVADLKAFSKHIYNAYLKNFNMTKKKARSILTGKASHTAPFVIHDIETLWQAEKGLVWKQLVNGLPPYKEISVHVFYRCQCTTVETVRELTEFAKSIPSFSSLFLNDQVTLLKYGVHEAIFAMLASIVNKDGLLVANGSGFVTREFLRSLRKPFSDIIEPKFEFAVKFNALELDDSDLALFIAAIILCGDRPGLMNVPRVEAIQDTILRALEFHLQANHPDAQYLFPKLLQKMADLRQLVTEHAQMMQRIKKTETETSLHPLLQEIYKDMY
Procedure, shortened: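 A PPARd-bla HEK293H line with beta-lactamase under an Upstream Activator Sequence is treated with compounds at 37 C. Substrate loading for 2 h at room temperature precedes the fluorescence measurement.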

[3] = qHTS assay to identify small molecule antagonists of the peroxisome proliferator-activated receptor delta (PPARd) signaling pathway - cell viability counter screen (AID 743213); note: nearly all actives have a fitted effect of over 50% in size; note: potency is the fitted concentration of half-maximal effect
Procedure, shortened: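 Cytotoxicity counter screen: CellTiter-Glo luminescence read 30 min after addition, in the same wells as the reporter assay. There, PPARd UAS-bla HEK293H cells (3000/well) were treated 17 h at 37 C with compound and 300 nM L165041.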

[4] = biological target: Peroxisome proliferator-activated receptor delta (Homo sapiens) (UniProt Q03181); assay: qHTS assay to identify small molecule antagonists of the peroxisome proliferator-activated receptor delta (PPARd) signaling pathway (AID 743215; active = well fitted inhibition curve with a large enough effect in the signal ratio in the repeat runs, not every such curve was filed as active; the % refers to the signal ratio;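 note: cells stimulated with agonist L165041 at 300 nM final during compound exposure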; note: potency is the fitted concentration of half-maximal effect)
Procedure, shortened: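 Antagonist-mode beta-lactamase reporter screen: HEK293H cells with UAS-bla under PPARd control, stimulated by 300 nM L165041 (final) alongside test compound for 17 h at 37 C, then FRET fluorescence after 2 h substrate incubation.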

[5] = qHTS assay to identify small molecule agonists of the farnesoid-X-receptor (FXR) signaling pathway - cell viability counter screen (AID 743218); note: nearly all actives have a fitted effect of over 45% in size; note: potency is the fitted concentration of half-maximal effect
Procedure, shortened: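 In GeneBLAzer FXR-UAS-bla HEK 293T cells, compounds act for 16 h at 37 C. Cell viability is then scored in the reporter wells by CellTiter-Glo, 30 min at RT, luminescence.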

[6] = qHTS assay to identify small molecule antagonists of the farnesoid-X-receptor (FXR) signaling pathway - cell viability counter screen (AID 743221; active = well fitted cell-killing curve with a large enough effect in the repeat runs, not every such curve was filed as active; note: nearly all actives have a fitted effect of over 50% in size; note: potency is the fitted concentration of half-maximal effect)
Procedure, shortened: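 Compound effects on cell number were measured as CellTiter-Glo luminescence in HEK 293T cells expressing FXR-UAS-bla, after 16 h at 37 C with 50 uM CDCA (final).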

[7] = biological target: Vitamin D3 receptor (Homo sapiens) (UniProt P11473); assay: qHTS assay to identify small molecule agonists of the vitamin D receptor (VDR) signaling pathway (AID 743222; calls by dose curve)
Sequence of Vitamin D3 receptor (Homo sapiens) (P11473 whole entry, looked up): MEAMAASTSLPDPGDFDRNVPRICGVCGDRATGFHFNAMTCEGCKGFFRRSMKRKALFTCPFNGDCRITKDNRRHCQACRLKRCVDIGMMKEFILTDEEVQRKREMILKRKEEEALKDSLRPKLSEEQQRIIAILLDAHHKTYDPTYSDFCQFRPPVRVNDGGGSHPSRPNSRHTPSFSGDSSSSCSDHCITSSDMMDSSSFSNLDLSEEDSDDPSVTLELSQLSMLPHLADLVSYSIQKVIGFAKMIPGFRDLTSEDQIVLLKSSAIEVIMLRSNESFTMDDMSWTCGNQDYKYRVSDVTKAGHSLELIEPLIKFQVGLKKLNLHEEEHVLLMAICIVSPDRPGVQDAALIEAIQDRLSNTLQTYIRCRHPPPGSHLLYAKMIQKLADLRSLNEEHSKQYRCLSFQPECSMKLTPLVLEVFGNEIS
Procedure, shortened: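 Agonist activity measured in VDR-bla reporter cells. Exposure 16 h, 37C, 5% CO2; detection by B/G FRET substrate, 2 h RT.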

[8] = qHTS assay to identify small molecule agonists of the vitamin D receptor (VDR) signaling pathway - cell viability counter screen (AID 743224); note: nearly all actives have a fitted effect of over 50% in size; note: potency is the fitted concentration of half-maximal effect
Procedure, shortened: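 VDR-bla cell line, quantitative HTS format; 16 h compound incubation (37C, 5% CO2); ATP-based CellTiter-Glo luminescence measured in the reporter assay wells.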

[9] = qHTS assay to identify small molecule antagonists of the vitamin D receptor (VDR) signaling pathway - cell viability counter screen (AID 743225); note: nearly all actives have a fitted effect of over 50% in size; note: potency is the fitted concentration of half-maximal effect
Procedure, shortened: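 In this counter screen, VDR-bla HEK 293T cells receive test compound plus 3 nM final calcitriol for 16 h at 37C. Room-temperature steps of 2 h with the beta-lactamase substrate, then 30 min with CellTiter-Glo, precede the luminescence read.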

[10] = qHTS assay to identify small molecule agonists of the NFkB signaling pathway (AID 1159509; active = well fitted curve in the direction sought with a large enough effect in the signal ratio in the repeat runs, not every such curve was filed as active; the % refers to the signal ratio; note: series mostly up to about 61 µM)
Procedure, shortened: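 NFkB-bla ME-180 cells carry a beta-lactamase reporter under an NF-kB response element. They were plated overnight, then exposed to compounds for 5 h at 37 C. Read-out is LiveBLAzer FRET after 1.5 hr at room temperature (405 nm excitation; 460/530 nm emission).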

[11] = qHTS assay to identify small molecule agonists of the endoplasmic reticulum stress response signaling pathway (AID 1159516; active = well fitted activation curve with a large enough effect in the signal ratio in the repeat runs, not every such curve was filed as active; the % refers to the signal ratio)
Procedure, shortened: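 ER stress element reporter (bla) in HeLa. 1,500 cells/well, overnight attachment; 5 hr compound; 2 hr RT substrate; dual-emission fluorescence.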

[12] = qHTS assay to identify small molecule agonists of the endoplasmic reticulum stress response signaling pathway - cell viability counter screen (AID 1159517; calls by dose curve)
Procedure, shortened: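 CellTiter-Glo was added to wells already read for beta-lactamase FRET, and luminescence was recorded 30 min later. Cells: ESRE-bla HeLa, 1,500 per well, compound exposure 5 hr at 37 C.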

[13] = qHTS assay to identify small molecule antagonists of the retinoid-related orphan receptor gamma (ROR-gamma) signaling pathway - cell viability counter screen (AID 1159520); note: nearly all actives have a fitted effect of over 50% in size; note: potency is the fitted concentration of half-maximal effect
Procedure, shortened: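 Tet-on ROR gamma CHO cells (1,000/well) were plated 4 hr, given compounds in DMSO for 2 hr at 37 C, then induced with 1 uM final doxycycline for 16 hr. Viability was read as ATP by CellTiter-Glo luminescence after 30 min.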

[14] = biological target: Nuclear receptor ROR-gamma (Homo sapiens) (UniProt P51449); assay: qHTS assay to identify small molecule antagonists of the retinoid-related orphan receptor gamma (ROR-gamma) signaling pathway (AID 1159521; note: nearly all actives have a fitted effect of over 50% in size; note: potency is the fitted concentration of half-maximal effect)
Procedure, shortened: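 Screening format: cell-based luciferase reporter in CHO cells with doxycycline-inducible RORγ. Compound pre-exposure lasts 2 h, doxycycline is 1 uM final, induction runs 16 h at 37 C, and ONE-Glo luminescence is read.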

[15] = qHTS assay to identify small molecule agonists of the AP-1 signaling pathway - cell viability counter screen (AID 1159525; calls by dose curve; note: nearly all actives have a fitted effect of over 55% in size; note: potency is the fitted concentration of half-maximal effect)
Procedure, shortened: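 ME-180 AP-1-bla, 2500 cells/well, Opti-MEM + 0.5% dialyzed FBS; overnight 37 °C; cpd 15-pt titration, 5 h 37 °C; CellTiter-Glo 30 min RT; luminescence read; normalised to TOAB and DMSO controls.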

[16] = qHTS assay to identify small molecule agonists of the AP-1 signaling pathway (AID 1159526; calls by dose curve)
[17] = biological target: Bile acid receptor (Homo sapiens) (UniProt Q96RI1); assay: qHTS assay to identify small molecule antagonists of the farnesoid-X-receptor (FXR) signaling pathway (AID 743217; active = well fitted inhibition curve with a large enough effect in the signal ratio in the repeat runs, not every such curve was filed as active; the % refers to the signal ratio)
Sequence of Bile acid receptor (Homo sapiens) (Q96RI1 whole entry, looked up): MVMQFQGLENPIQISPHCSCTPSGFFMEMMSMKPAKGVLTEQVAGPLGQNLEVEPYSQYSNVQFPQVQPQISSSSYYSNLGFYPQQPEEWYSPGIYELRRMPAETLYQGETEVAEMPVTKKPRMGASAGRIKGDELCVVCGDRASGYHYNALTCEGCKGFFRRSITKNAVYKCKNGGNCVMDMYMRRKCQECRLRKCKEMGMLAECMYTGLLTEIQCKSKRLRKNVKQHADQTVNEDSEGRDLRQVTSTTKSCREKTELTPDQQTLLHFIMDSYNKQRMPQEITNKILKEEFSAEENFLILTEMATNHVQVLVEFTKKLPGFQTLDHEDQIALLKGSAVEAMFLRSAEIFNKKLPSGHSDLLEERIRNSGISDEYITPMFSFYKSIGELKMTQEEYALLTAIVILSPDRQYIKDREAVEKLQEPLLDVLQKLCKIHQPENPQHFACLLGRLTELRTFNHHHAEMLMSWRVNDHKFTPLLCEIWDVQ
Procedure, shortened: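 Beta-lactamase reporter under UAS control in HEK 293T cells; compound exposure 16 h at 37 °C in the presence of chenodeoxycholic acid (50 uM final); signal from B/G FRET substrate after 2 h at room temperature.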

[18] = biological target: Bile acid receptor (Homo sapiens) (UniProt Q96RI1); assay: qHTS assay to identify small molecule agonists of the farnesoid-X-receptor (FXR) signaling pathway (AID 743220; active = well fitted activation curve with a large enough effect in the signal ratio in the repeat runs, not every such curve was filed as active; the % refers to the signal ratio)
Procedure, shortened: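 Beta-lactamase reporter under UAS control in GeneBLAzer FXR HEK 293T cells (5000/well) measured with LiveBLAzer FRET substrate after 2 h at room temperature. Compound exposure lasted 16 h at 37C.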

[19] = biological target: Vitamin D3 receptor (Homo sapiens) (UniProt P11473); assay: qHTS assay to identify small molecule antagonists of the vitamin D receptor (VDR) signaling pathway (AID 743223; active = well fitted inhibition curve with a large enough effect in the signal ratio in the repeat runs, not every such curve was filed as active; the % refers to the signal ratio; note: potency is the fitted concentration of half-maximal effect)
Procedure, shortened: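 Beta-lactamase activity in VDR-bla cells is measured by FRET substrate fluorescence (2 h, room temperature) after cells spend 16 h at 37C with test compound and 3 nM final 1alpha,25-dihydroxyvitamin D3.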

[20] = qHTS assay to identify small molecule agonists of the NFkB signaling pathway - cell viability counter screen (AID 1159515; calls by dose curve; note: nearly all actives have a fitted effect of over 55% in size; note: potency is the fitted concentration of half-maximal effect)
Procedure, shortened: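 Viability in NFkB-bla ME-180 cells was measured by CellTiter-Glo luminescence, 30 min room temperature, in wells already treated 5 hr with compounds and read for reporter FRET.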

Measured: Potency

O=c1[nH]c2ccc(Cl)cc2o1
not listed: [17] | [18] | [19] | [20]
inactive: all other assays above

NCCNCCO
not listed: [9] | [20]
inactive: all other assays above

C=COCC(C)C
not listed: [20]
inactive: all other assays above

O=c1cc(-c2ccccc2)oc2ccc3ccccc3c12
inactive: [4] | [7] | [10]
active: [1] 17.4 µM | [3] 13.8 µM | [5] 8.71 µM | [6] 19.5 µM | [8] 19.5 µM | [20] 54.9 µM | [13] 27.3 µM | [15] 24.5 µM

C[C@@H]1CN(CCCn2c3ccccc3c3ccccc32)C[C@H](C)N1
active: [1] 10.6 µM | [3] 9.44 µM | [4] 29.8 µM | [5] 15 µM | [6] 29.8 µM | [8] 26.6 µM | [9] 23.9 µM
inactive: [10] | [20] | [15] | [16]

CC(O)c1ccccc1 (stereo unspecified)
not listed: [17] | [18] | [20]
inactive: all other assays above

CCCCCCCC/C=C\CCCCCCCCCCCC(=O)O
not listed: [7] | [19] | [20]
inactive: all other assays above

O[C@@H]1CO[C@H]2[C@@H]1OC[C@@H]2O
not listed: [20]
inactive: all other assays above

CN1C(=O)c2ccccc2C1=O
inactive: [10] | [20] | [13] | [16]

CN1C(=O)N(c2ccccc2Br)Cc2cnc(Nc3ccc4c(c3)OCC(CO)O4)nc21 (stereo unspecified)
inactive: [5] | [7] | [10] | [20] | [15]
active: [1] 1.1 µM | [3] 11 µM | [19] 13.8 µM | [14] 54.5 µM

Brc1cc2ccccc2c2ccccc12
active: [14] 21.8 µM
inactive: [1] | [3] | [5] | [6] | [8] | [9] | [10] | [20]

C=C(C)[C@@H]1CCC2=CCC[C@@H](C)[C@]2(C)C1
inactive: [3] | [6] | [7] | [10] | [20] | [13] | [15] | [16]

CC(C)(O)c1ccc(CNC(=O)c2cccnc2Oc2ccc3nonc3c2)cc1
not listed: [7] | [17] | [18] | [20]
inactive: all other assays above

O=c1[nH]ncc2ccccc12
not listed: [7] | [17] | [18] | [20]
inactive: all other assays above

Oc1ccc(Cl)c2cccnc12
inactive: [5] | [18] | [6] | [10] | [20] | [14] | [15]
active: [1] 0.596 µM | [4] 1.06 µM | [8] 0.376 µM

CC(=O)Nc1ccc(C)cc1C
not listed: [7] | [20]
inactive: all other assays above

CCCCCCCCOc1ccc(C(=O)O)cc1
active: [2] 7.67 µM
not listed: [7] | [11] | [12] | [14] | [15] | [18]
inactive: all other assays above

CCC1CO1 (stereo unspecified)
not listed: [20]
inactive: all other assays above
